For 18 compounds, Potency and outcome results are on record in PubChem BioAssay (NCATS).

Molecules are shown by their SMILES. A number with no mark means an inactive call. Results filed as inconclusive are left out. Entries that show only a call come without a potency. Calls of active or inactive are those of the source. Unless noted, calls follow the shape of the dose curve; as a rule, active = well fitted curve in either direction with a large enough effect (not every such curve was filed as active); inconclusive = small, poorly fitted or top-dose-only effect, or another doubt; inactive = flat fitted curve, though single readings scatter.

Sequence of Glucocorticoid receptor (Homo sapiens) (P04150 whole entry, looked up, the tested form may be a part): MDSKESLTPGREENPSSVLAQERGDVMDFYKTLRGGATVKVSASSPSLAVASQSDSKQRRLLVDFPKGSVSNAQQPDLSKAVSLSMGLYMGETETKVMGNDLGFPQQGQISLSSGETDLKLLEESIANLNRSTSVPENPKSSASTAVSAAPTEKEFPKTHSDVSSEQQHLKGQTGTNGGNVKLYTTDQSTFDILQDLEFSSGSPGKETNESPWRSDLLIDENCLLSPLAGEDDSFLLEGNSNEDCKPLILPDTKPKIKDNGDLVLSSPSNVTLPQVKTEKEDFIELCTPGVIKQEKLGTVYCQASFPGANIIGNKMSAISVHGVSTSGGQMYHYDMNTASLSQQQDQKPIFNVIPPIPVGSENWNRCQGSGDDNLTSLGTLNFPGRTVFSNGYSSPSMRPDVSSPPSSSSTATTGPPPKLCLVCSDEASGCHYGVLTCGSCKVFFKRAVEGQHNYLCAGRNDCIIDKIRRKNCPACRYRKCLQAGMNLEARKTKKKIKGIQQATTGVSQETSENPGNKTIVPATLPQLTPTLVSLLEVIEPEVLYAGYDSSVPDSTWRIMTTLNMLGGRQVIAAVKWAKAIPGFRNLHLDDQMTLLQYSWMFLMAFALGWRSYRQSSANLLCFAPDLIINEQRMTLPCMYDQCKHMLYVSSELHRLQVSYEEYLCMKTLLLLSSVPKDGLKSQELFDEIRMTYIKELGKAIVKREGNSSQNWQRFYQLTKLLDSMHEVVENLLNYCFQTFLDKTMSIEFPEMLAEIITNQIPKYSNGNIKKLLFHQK

One test has as its target Glucocorticoid receptor (Homo sapiens) (UniProt P04150). Kind of test: GR-EFC Redistribution (AID 451; calls by dose curve; also: potency is read from the fitted curve at half-maximal effect). The conditions noted are these: CHO-K1 GR-EFC translocation, beta-gal luminescence, 2 h. The procedure, abridged:
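Translocation of GR-ED fusion to nuclear EA restores b-gal, read by luminescence after 1 h room-temperature detection. Engineered CHO-K1 biosensor cells, 1,000/well, exposed 2 h at 37 C to titrations up to 46 uM final.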
As to `CC(C)N=C(N)/N=C(\N)Nc1ccc(Cl)cc1`, the Potency was above 20.6 µM.
Still for that read-out and setting: the result for `COc1cc(NS(C)(=O)=O)ccc1Nc1c2ccccc2nc2ccccc12` reads above 46 µM; that for `CN1CCN(CCCN2c3ccccc3Sc3ccc(S(=O)(=O)N(C)C)cc32)CC1`, above 20.6 µM.
On the same count and under the same terms, the result for `NCCCC[C@H](N[C@@H](CCc1ccccc1)C(=O)O)C(=O)N1CCC[C@H]1C(=O)O` reads above 20.6 µM; that for `CC(=O)N(O)CCCCCNC(=O)CCC(=O)N(O)CCCCCNC(=O)CCC(=O)N(O)CCCCCN`, above 20.6 µM.

The next test addresses Mitogen-activated protein kinase 10 (Mus musculus) (UniProt Q61831). Kind of test: JNK3 AlphaScreen Assay (AID 530).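 Also: kinase came from lysate of stimulated human HepG2 cells; signal reports phosphorylation of biotinylated GST-cJun 1-79 at Ser73 with 10 µM ATP.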 The note with it: JNK3 lysate, c-Jun phosphorylation; series mostly up to 25.6 µM. The procedure, abridged: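 Room-temperature AlphaScreen kinase assay; pre-activated HepG2 lysate as JNK3 source, biotin-GST-cJun(1-79) substrate, 10 uM ATP, compound 15 min preincubation.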
In the case of `CN1CCN(C(c2ccccc2)c2ccccc2)CC1`, the result was inactive.
Still for that read-out and setting: the result for `CCCCOc1ccc(C(=O)CCN2CCCCC2)cc1` reads “inactive”; that for `CC(C)N=C(N)/N=C(\N)Nc1ccc(Cl)cc1`, “inactive”.
Still for that read-out and setting: the same measure for `Cc1cc(=O)n(-c2ccccc2)n1C`: “inactive”; for `CC(C)(C)CC(C)(C)c1ccc(OCCOCC[N+](C)(C)Cc2ccccc2)cc1`: “inactive”.
Same read-out and setting: the result for `Nc1cc(Cl)c(NC2=NCCN2)c(Cl)c1` reads “inactive”; that for `CC(C)(Oc1ccc(Cl)cc1)C(=O)O`, “inactive”; that for `CC(=O)O[C@]1(C(C)=O)CC[C@H]2[C@@H]3C[C@H](C)C4=CC(=O)CC[C@]4(C)[C@H]3CC[C@@]21C`, “inactive”.
As to `CCN(CCCc1ccccc1)CCCc1ccccc1`, the result was inactive.
On the same count and under the same terms, the same measure for `CN1CCN(CCCN2c3ccccc3Sc3ccc(S(=O)(=O)N(C)C)cc32)CC1`: “inactive”.
On the same count and under the same terms, the result for `NCCCC[C@H](N[C@@H](CCc1ccccc1)C(=O)O)C(=O)N1CCC[C@H]1C(=O)O` reads “inactive”; that for `Oc1c(Cl)cc(Cl)cc1Sc1cc(Cl)cc(Cl)c1O`, “inactive”; that for `CCCCCCCCCCCCCCCC[N+](C)(C)CCN(Cc1ccc(OC)cc1)c1ncccn1`, “inactive”.
Still for that read-out and setting: the result for `O=C(OCCOCCO)c1ccccc1Nc1cccc(C(F)(F)F)c1` reads “inactive”; that for `CC(O)(P(=O)(O)O)P(=O)(O)O`, “inactive”.
Regarding `COc1c(C)c2c(c(O)c1C/C=C(\C)CCC(=O)O)C(=O)OC2`, the outcome was inactive.
On the same count and under the same terms, the same measure for `CC(=O)N(O)CCCCCNC(=O)CCC(=O)N(O)CCCCCNC(=O)CCC(=O)N(O)CCCCCN`: “inactive”.

Tested on in a further test: not listed separately
Kind of test: Cell Viability - HUV-EC-C (AID 542; active = well fitted cell-killing curve with a large enough effect; also: nearly all actives have a fitted effect of over 35% in size; also: potency is read from the fitted curve at half-maximal effect). The conditions noted are these: HUV-EC-C endothelial cell viability, qHTS; series mostly up to 92.2 µM. In short, it runs like this:
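HUV-EC-C normal human vascular endothelial cells, 1000 cells/well, pre-incubated 5 hr at 37 °C, then exposed to compounds for 40 hr at 37 °C in complete medium. Viability measured as intracellular ATP by CellTiter-Glo luminescence; AC50 from Hill fits.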
Take `CC(C)(C)CC(C)(C)c1ccc(OCCOCC[N+](C)(C)Cc2ccccc2)cc1`: the Potency is 50.1 µM (active).
The same measure, in the same setting: the same measure for `CC(=O)O[C@]1(C(C)=O)CC[C@H]2[C@@H]3C[C@H](C)C4=CC(=O)CC[C@]4(C)[C@H]3CC[C@@]21C`: “inactive”.
Still for that read-out and setting: the same measure for `Oc1c(Cl)cc(Cl)cc1Sc1cc(Cl)cc(Cl)c1O`: 20 µM (active).
